Rows were chosen to be rich in hits. Some 1.2% of all compounds tested hit in one or more screens of this group.
NPSR antag: antagonists of human neuropeptide S receptor cAMP signaling; Q6W5P4; CHO-NPSR cells, cAMP TR-FRET, antagonist mode; Potency, µM (highest dose often 38.3 µM), for the others: top-dose activity change, negative = inhibition, hits mostly inhibitors; AID 1461; hit rate 1% among 220,000; note: nearly all actives have a fitted effect of over 50% in size
rTrxR1 inhibitor: blocks rat thioredoxin reductase 1; O89049; recombinant rTrxR1, NADPH fluorescence consumption, selenite substrate; Potency, µM (doses to about 114 µM), inactives show at the top dose activity change, negative = inhibition, hits mostly inhibitors; hit rate 1% among 390,000; note: nearly all actives have a fitted effect of over 65% in size
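Rat TrxR1 (90 nM in the dispensed reagent) was pre-reduced with 400 uM NADPH for 5 min at room temperature, then incubated with compound for 15 min. After 400 uM selenite was added, NADPH fluorescence (Ex 340/Em 450 nm) was followed for 8 min.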
GALK inh: blocks human galactokinase activity | P51570 | Purified GALK, Kinase-Glo residual ATP luminescence | Potency, µM (top dose mostly 57.5 µM), for inactives: at the highest dose activity change, negative = inhibition, hits mostly inhibitors | hit rate 0.007% among 270,000 | AID 1868
Target sequence (P51570 whole entry, looked up): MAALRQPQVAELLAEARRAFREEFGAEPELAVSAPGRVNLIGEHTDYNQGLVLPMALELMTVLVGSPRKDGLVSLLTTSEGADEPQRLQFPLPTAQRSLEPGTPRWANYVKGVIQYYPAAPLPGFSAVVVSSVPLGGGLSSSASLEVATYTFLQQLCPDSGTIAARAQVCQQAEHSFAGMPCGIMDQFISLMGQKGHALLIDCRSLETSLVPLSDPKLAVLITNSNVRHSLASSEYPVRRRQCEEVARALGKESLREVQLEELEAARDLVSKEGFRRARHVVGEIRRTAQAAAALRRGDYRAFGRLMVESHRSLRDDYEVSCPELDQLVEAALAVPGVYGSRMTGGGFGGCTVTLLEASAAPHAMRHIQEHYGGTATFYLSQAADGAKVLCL
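ATP-depletion format; final 35 uM ATP, 100 uM D-galactose, 5 nM enzyme; pH 8.0 HEPES/Mg2+ buffer; 60 min RT; luminescence read 10 min after detection reagent.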
TrxR1 substrate: rat thioredoxin reductase 1 substrate activity. O89049. purified TrxR1 substrate turnover, NADPH consumption readout. Potency, µM (top dose mostly 114 µM), inactives show at the top dose activity change, negative = substrate turnover. hit rate 0.01% among 390,000; note: nearly all actives have a fitted effect of over 50% in size
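Rat TrxR1, dispensed at 90 nM, was prereduced with 400 uM NADPH (final) for 5 min at ~22 deg C, then incubated with compound 15 min before 400 uM selenite. A first-read NADPH fluorescence drop versus no-compound background flagged substrates.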
An asterisk follows results filed as active; ? = inconclusive; . = no result shown; ! = not active in a repeat; [ ] = remark or other dose. Calls come from the whole dose curve; as a rule, active = well fitted curve in the direction sought with a large enough effect; inconclusive = small, poorly fitted or top-dose-only effect, or another doubt; inactive = no such curve, though single readings can be large; an effect the other way counts as inactive or inconclusive. % is set by controls: 0 for no effect and ±100 for the full control effect; potency is the fitted concentration of half-maximal effect.

SMILES	NPSR antag	rTrxR1 inhibitor	GALK inh	TrxR1 substrate
CC(C)Cc1ccc(C(C)/C=C2/CCC(CN3CCCCC3)C2=O)cc1 (stereo unspecified)	.	3.5µM*	.	-10%
CC(C)(C)OC(=O)N1CC=C2C(C#N)=C(N)C(C#N)(C#N)[C@H](c3cccnc3)[C@H]2C1	-3%[46.1 µM]	40µM*	0%	18%
Cc1ccc(S(=O)(=O)CCC(=O)c2ccc(O)cc2O)cc1	-5%[46.1 µM]	7.1µM*	-6%	-5%
O=C(OCn1ncc(Br)c(Br)c1=O)c1ccc(F)cc1	2.5µM*	1.8µM*	-8%	13%
C#CC(=O)N(c1ccc(OC)c(OC)c1)C(C(=O)NC1CCCC1)c1cccs1 (stereo unspecified)	13µM*	3.2µM*	-5%	1%
CCOC(=O)Cc1ccc(NC(=O)N2CCc3c(sc4c3CCCC4)C2c2ccc(F)cc2)cc1 (stereo unspecified)	.	15%[57.1 µM]	.	-2%[57.1 µM]
O=C(OCc1cc(=O)n2nc(-c3cccs3)sc2n1)c1ccccc1Br	.	4%[57.1 µM]	.	-2%[57.1 µM]
CCOC(=O)c1[nH]c2ccccc2c1NC(=O)c1ccc(S(=O)(=O)N(C)C)cc1	-14%	16%	.	0%
O=C(O[C@@H]1Cc2c(O)cc(O)cc2O[C@@H]1c1cc(O)c(O)c(O)c1)c1cc(O)c(O)c(O)c1	17%	.	10µM*	.
O=C(CCC(=O)c1ccc(Oc2ccccc2)cc1)Nc1cccc(Cl)c1Cl	-13%[46.1 µM]	24%	0%	3%
COc1ccc2oc(=O)c(-c3nnc(NCc4ccco4)s3)cc2c1	2%[46.1 µM]	16µM*	1%	6%
O=C1CC(Nc2ccc(N3CCOCC3)cc2)C(=O)N1c1ccccc1F (stereo unspecified)	-21%[46.1 µM]	79µM*	1%	2%
[O-][N+]12CCCc3cccc(c31)CCC2	.	2%	.	11%
OCC1O[C@H]([S-])[C@H](O)[C@@H](O)[C@@H]1O.[Au+] (stereo partly specified)	.	0.25µM*	.	13%[57.1 µM]
O=C(Nc1ccc([N+](=O)[O-])cc1)Nc1ccc(OC(F)F)c(Cl)c1	10µM*	-9%	.	-13%
C[C@@H]1[C@H](c2ccccc2)OCCS(=O)(=O)N1Cc1cccc(C(F)(F)F)c1	.	18%	.	-3%
COc1cc(C=O)cc(OC)c1[N+](=O)[O-]	.	8%	.	5%
C[n+]1ccc(/C=N/Nc2nc(Cl)c(C#N)c(Cl)c2Cl)cc1	-27%	3.5µM*	-6%	-18%
CCN1C(=O)[C@H]2[C@@H](c3ccc(-c4ccc(F)cc4)c(OC)c3)N[C@@](C)(C(=O)OC)[C@H]2C1=O	.	79µM*	.	1%
O=C(Oc1oc(-c2ccco2)nc1C=Nc1ccccc1)c1ccco1	-10%[46.1 µM]	2.2µM*	1%	21%[57.1 µM]
COC(=O)N/N=C/c1ccc([N+](=O)[O-])o1	4%[46.1 µM]	?	-4%	-9%
CCCOc1ccc(C(=O)Nc2ccc(NC(=O)c3ccccc3)c(Br)c2)cc1	.	-6%	.	14%
Oc1c(Br)cc(Br)cc1/C=N/c1nccs1	.	35µM*	.	-6%
CCOCCCNC1=C(Cl)C(=O)c2ccccc2C1=O	?	7.1µM*	4%	-20%
CCc1ccc(S(=O)(=O)c2nnn3c2nc(NCCC(C)C)c2cc(Cl)ccc23)cc1	.	41%	.	64%
SMILES	NPSR antag	rTrxR1 inhibitor	GALK inh	TrxR1 substrate
C=Cc1c(C)c2cc3[nH]c(cc4nc(cc5nc(cc1[nH]2)C(C)=C5CCC(=O)O)C(CCC(=O)O)=C4C)c(C)c3C=C	?	5.3µM*!	.	11%[57.1 µM]
Cc1cc(C)[n+](C)c2ccccc12	.	-14%	.	9%
CCCCCOc1ccc(C(=O)CCN2CCOCC2)cc1	.	10µM*	-1%	5%[57.1 µM]
CCCOc1ccc(CNC(=O)C2CCN(C(=O)c3sccc3-n3cccc3)CC2)cc1	.	20%	.	7%
CN1CCCN(S(=O)(=O)c2ccccc2)CC1	.	14%[57.1 µM]	3%	?
CCN(Cc1ccc(OC)c(F)c1)C(=O)CCl	10%	25µM*	8%	3%
COc1ccc(CNC(=O)CSc2n[nH]c(-c3ccc(OC)cc3)n2)cc1	.	-6%[57.1 µM]	.	-5%[57.1 µM]
Cc1ccccc1NC(=O)c1c(C)[nH]c(=S)c(C#N)c1-c1ccco1	-16%[46.1 µM]	?	4%	-7%
CSc1oc(-c2ccc(F)cc2)nc1S(=O)(=O)c1ccc(Br)cc1	.	19%	.	10%
CCOC(=O)c1c2c(n(-c3ccc(OC)cc3)c1C)C(=O)C(=O)c1ccccc1-2	.	?	.	56µM*
O=C(c1ccccc1NS(=O)(=O)c1ccc([N+](=O)[O-])cc1[N+](=O)[O-])N1O[C@@H]2C=C[C@H]1C2	.	3.2µM*	.	0%
COc1ccc(C2(CNC(=O)/C=C/c3ccco3)CCCC2)cc1OC	-12%[46.1 µM]	3.5µM*	2%	5%
Cc1ccc(-c2csc3nc(C)n(N)c(=O)c23)o1	-2%[46.1 µM]	-7%	-1%	10%
CCN(CC)S(=O)(=O)c1ccc(OC)c(NC(=O)/C=C/c2ccco2)c1	-22%	18µM*	0%	-4%
FC(F)(F)C(Oc1nc(NC2CCCCC2)nc(N2CCOCC2)n1)C(F)(F)F	10µM*	-15%	-1%	-18%
CCCCC(=O)N1C/C=C\C(c2ccc(OC)cc2)N(Cc2ccc(F)cc2)C(=O)C1Cc1ccccc1 (stereo unspecified)	.	-1%	.	-10%
O=C(O)c1cc(-c2ccc(Cl)s2)nc2ccccc12	6.3µM*	46%	5%	179%[57.1 µM]
O=C(CCl)N1CCCC1c1ccc2c(c1)OCCO2 (stereo unspecified)	.	25µM*	0%	4%
CCN(CC)c1ccc(NC(=O)COCc2cc(-c3ccc4c(c3)OCO4)on2)c(C)c1	.	24%	.	-5%
Cc1ccc(C2C3=C(CC(C)(C)CC3=O)N=C3c4ccccc4C(=O)C32)cc1 (stereo unspecified)	-49%	-40%	0%	-11%
Clc1ccc(-c2csc(=Nc3ccccc3)n2Cc2ccc3c(c2)OCO3)cc1	.	1%	.	-7%
CC(C)(C)n1ncc2c(=O)n(Cc3cc(Cl)ccc3Cl)cnc21	.	3%	.	-3%
COc1cc2nc(NC3CCN(Cc4ccccc4)CC3)nc(N3CCCN(C)CC3)c2cc1OC	.	-11%	.	26%
CC(=C\C(=O)O)/C(=C/c1ccc(C)o1)C(=O)O	1%	71µM*	.	-5%
CCN(c1ccccc1)S(=O)(=O)c1ccc2[nH]cc(C(=O)NCc3ccc(C)cc3)c(=O)c2c1	.	46%[57.1 µM]	.	7%[57.1 µM]
c1coc(Cn2c(-c3ccco3)nc3ccccc32)c1	1%[46.1 µM]	3.2µM*	0%	27%
COc1ccc(N2C(=O)CC(N3CCN(c4ccc(Cl)cc4)CC3)C2=O)cc1 (stereo unspecified)	.	-2%	-1%	-2%
CCc1nnc(NS(=O)(=O)c2ccc(NC(=S)NC(=O)c3cccnc3)cc2)s1	10%	1%[57.1 µM]	3%	8%[57.1 µM]
